# Compounds without any hit were thinned out: in the full panel of roughly 83,000, 20% have a hit.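 Cell lines were cultured in 96-well plates, exposed to a single compound concentration, and assessed for percent growth 48 hours later.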 A number with no mark means an inactive call. Active and inactive are the calls of the source. Rule for the calls: active = growth percent below 10; inactive = the rest.
# How the values were obtained:
# Experiment in all cases: NCI-60 one-dose screen, 48 h (100 = growth as untreated, 0 = no growth, -100 = all killed)
# SK-MEL-2 melanoma = settings: 10 µM unless noted
# SN12C renal = settings: 10 µM unless noted
# UO-31 renal = settings: 10 µM unless noted
# TK-10 renal = settings: 10 µM unless noted
# ACHN renal = settings: 10 µM unless noted
# A498 renal = settings: 10 µM unless noted
# CCRF-CEM leukemia = settings: 10 µM
# RPMI-8226 leukemia = settings: 10 µM unless noted
# OVCAR-8 ovarian = settings: 10 µM unless noted
# OVCAR-5 ovarian = settings: 10 µM unless noted
# OVCAR-4 ovarian = settings: 10 µM unless noted
# SK-OV-3 ovarian = settings: 10 µM unless noted
# IGROV1 ovarian = settings: 10 µM unless noted
# OVCAR-3 ovarian = settings: 10 µM unless noted
# NCI/ADR-RES ovarian = settings: 10 µM unless noted
# CAKI-1 renal = settings: 10 µM unless noted
# MOLT-4 leukemia = settings: 10 µM unless noted
# HS 578T breast = settings: 10 µM unless noted
# SR leukemia = settings: 10 µM unless noted
# EKVX NSCLC = settings: 10 µM
SMILES,growth (SK-MEL-2 melanoma),growth (SN12C renal),growth (UO-31 renal),growth (TK-10 renal),growth (ACHN renal),growth (A498 renal),growth (CCRF-CEM leukemia),growth (RPMI-8226 leukemia),growth (OVCAR-8 ovarian),growth (OVCAR-5 ovarian),growth (OVCAR-4 ovarian),growth (SK-OV-3 ovarian),growth (IGROV1 ovarian),growth (OVCAR-3 ovarian),growth (NCI/ADR-RES ovarian),growth (CAKI-1 renal),growth (MOLT-4 leukemia),growth (HS 578T breast),growth (SR leukemia),growth (EKVX NSCLC)
CC(=O)Nc1ccc(S(=O)(=O)Cl)cc1,111%,94.5%,97.2%,100%,113%,101%,90.9%,100%,113%,109%,110%,106%,116%,112%,116%,,,,,
CCC(C)[C@H](NC(=O)Nc1cc(C(F)(F)F)cc(C(F)(F)F)c1)C(=O)N[C@@H](Cc1cn(C)cn1)C(=O)OC (some centres undefined),-92.4% [100 µM] (active),-82% [100 µM] (active),-95.3% [100 µM] (active),-98.7% [100 µM] (active),-98.4% [100 µM] (active),-94.4% [100 µM] (active),,-65.7% [100 µM] (active),-78.3% [100 µM] (active),-93.7% [100 µM] (active),-96.7% [100 µM] (active),-100% [100 µM] (active),-81.5% [100 µM] (active),-97.6% [100 µM] (active),-49.2% [100 µM] (active),-99.6% [100 µM] (active),-54.9% [100 µM] (active),-18.6% [100 µM] (active),,
O=C(Nc1ccc(Cl)c(Cl)c1)O/N=C\c1c(Cl)ccc([N+](=O)[O-])c1Cl,-4.77% (active),-52.4% (active),-32.6% (active),-97.2% (active),,46%,-19.3% (active),-52.7% (active),8% (active),12.1%,-65.8% (active),61.3%,-45.8% (active),-99.3% (active),16.5%,7.78% (active),-32.9% (active),,,
CC(=O)N(N=O)c1ccc([N+](=O)[O-])cc1Cl,73.1%,47.4%,57.3%,130%,58.9%,,46.8%,17.2%,66.1%,88.5%,55.5%,66.9%,67.7%,44.5%,64.5%,100%,58.4%,,63.1%,
O=CN/N=C/c1ccc(Cl)c([N+](=O)[O-])c1,41.1%,21.2%,80.1%,,44.2%,56%,15.3%,15.6%,18.1%,31%,49.6%,46.9%,16.9%,18.1%,107%,41.1%,20.6%,,39.9%,
O=C1CCNC1,109%,103%,92.1%,100%,101%,94.9%,,102%,100%,105%,97.8%,107%,118%,109%,110%,113%,,114%,106%,
CCN(CC)C(=O)C1(C)CCCC2(C)c3cc(OC(C)=O)ccc3CCC12 (centres undefined),80.3%,91.7%,54.4%,78.1%,80.7%,83.9%,,58.8%,86.4%,96.9%,71.2%,94.1%,79.9%,88.8%,85.8%,76.8%,64.1%,84.1%,,
CCCCCCCCCCCCCCCCCC(=O)Nc1ccc(O)cc1,83.1%,75.7%,52.5%,85.3%,,109%,,77.8%,91.3%,117%,104%,98.8%,105%,103%,95.4%,95.1%,26.7%,104%,,
C/C(=C\c1ccc2ccccc2c1)[N+](=O)[O-],4.49% (active),89.6%,-80.1% (active),-47% (active),,103%,-25.4% (active),-33.9% (active),11.7%,82.6%,87.6%,99.4%,-20% (active),-76.6% (active),88.4%,-79.2% (active),-1.16% (active),,4.41% (active),
COC(=O)[C@H](Cc1cn(C)cn1)NC(=O)[C@H](Cc1c[nH]c2ccccc12)NC(=O)Nc1cc(C(F)(F)F)cc(C(F)(F)F)c1,-82.6% [100 µM] (active),-83.7% [100 µM] (active),22.5% [100 µM],-66.2% [100 µM] (active),-38% [100 µM] (active),-35.8% [100 µM] (active),,-38.4% [100 µM] (active),-78.5% [100 µM] (active),-73.6% [100 µM] (active),-50.7% [100 µM] (active),-89.9% [100 µM] (active),-46.2% [100 µM] (active),-95.7% [100 µM] (active),69.7% [100 µM],,-45.8% [100 µM] (active),10.4% [100 µM],-42.8% [100 µM] (active),
O=C(NCCO)C(F)(F)F,105%,102%,94.2%,102%,101%,107%,,109%,103%,96.6%,118%,100%,106%,101%,106%,95.9%,99.3%,106%,,
CC(=O)CC(=O)OC/C=C(/C)CCC=C(C)C,126%,94.5%,102%,108%,102%,117%,116%,112%,103%,100%,113%,111%,116%,110%,102%,,94.7%,,92.2%,
CCCCCCN(CCCCCC)CCC(=O)Nc1ccc(S(=O)(=O)c2ccc(NC(=O)CCN(CCCCCC)CCCCCC)cc2)cc1,122%,81.4%,52.3%,109%,88.3%,,51.3%,60.7%,90.8%,82.9%,77.6%,84.2%,84.3%,80.7%,83.8%,86.6%,59.1%,,7.85% (active),
CCn1cnc(C[C@H](NC(=O)[C@@H](NC(=O)Nc2cc(C(F)(F)F)cc(C(F)(F)F)c2)C(C)C)C(=O)OC)c1,-86% [100 µM] (active),-86.8% [100 µM] (active),-97% [100 µM] (active),-98.7% [100 µM] (active),-98.7% [100 µM] (active),-89.5% [100 µM] (active),,,-81.6% [100 µM] (active),-94.9% [100 µM] (active),-96.2% [100 µM] (active),-100% [100 µM] (active),-71.5% [100 µM] (active),-89.5% [100 µM] (active),0.865% [100 µM] (active),,-54.9% [100 µM] (active),7.39% [100 µM] (active),,
CC(=O)O.[In],98.4%,109%,88.4%,100%,104%,112%,85.4%,102%,102%,105%,114%,103%,106%,116%,107%,,99.9%,,93.4%,
O=C(Nc1ccc(-n2cc(-c3ccncc3)c(-c3ccc(Cl)c(O)c3)n2)cc1)c1cc(C(F)(F)F)cc(C(F)(F)F)c1,,74.7%,67.5%,65.4%,54.3%,87.7%,72.9%,27.6%,65.4%,84.5%,70%,72.4%,70.5%,53.2%,72.9%,60.4%,55.6%,-4.23% (active),23.9%,97.4%
CCN(CC)CCOC(=O)c1cccnc1,91.1%,96.2%,86.2%,,99.3%,62.5%,,91.4%,97.6%,96.4%,90.1%,96.1%,103%,107%,101%,99.6%,94.2%,92%,,

# Reference: PubChem BioAssay (NCI)
